Measured values: PubChem BioAssay
For part of these data: Results with a measured potency or affinity are listed apart. Calls of active or inactive are those of the source. Unless noted, how the calls were made is not given here.

Columns and labels:
[1] = biological target: Cell division control protein 42 homolog (Homo sapiens) (UniProt P60953); assay: inhibition of fluorescent GTP binding to constitutively active Cdc42 – biochemical, multiplex bead flow cytometry, Bodipy-FL-GTP, dose response (AID 1333;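 active means fitted half-maximal concentration within the tested dose range, moderate curve steepness, a statistically real signal drop, and little compound fluorescence or tag-binding interference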)
Cell division control protein 42 homolog (Homo sapiens), sequence (P60953 whole entry, looked up): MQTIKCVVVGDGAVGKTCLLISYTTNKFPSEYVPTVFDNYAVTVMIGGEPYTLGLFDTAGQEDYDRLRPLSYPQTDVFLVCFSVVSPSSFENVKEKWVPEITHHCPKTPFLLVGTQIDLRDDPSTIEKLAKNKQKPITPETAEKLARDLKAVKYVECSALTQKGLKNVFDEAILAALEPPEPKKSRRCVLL

[2] = biological target: Cell division control protein 42 homolog (Homo sapiens) (UniProt P60953); assay: inhibition of fluorescent GTP binding to wildtype Cdc42 – biochemical, multiplex bead flow cytometry, Bodipy-FL-GTP, dose response (AID 1334;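 active means fitted half-maximal concentration within the tested range, moderate curve steepness, significant signal drop, and little compound fluorescence or bead-linkage interference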); conditions: bead-based flow cytometry, Bodipy-FL-GTP binding to GST-Cdc42; at 100 µM (top of the series) unless noted
[3] = biological target: GTPase HRas (Homo sapiens) (UniProt P01112); assay: Ras wt fluorescent GTP loading blockade – biochemical, wildtype, multiplex bead flow cytometry, dose response (AID 1335;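 active means fitted half-maximal concentration within 10 nM to 100 µM, steepness 0.5 to 2, significant signal drop, low assay interference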); conditions: bead-based flow cytometry, Bodipy-GTP binding to GST-Ras; at 100 µM (top of the series) unless noted
GTPase HRas (Homo sapiens), sequence (P01112 whole entry, looked up): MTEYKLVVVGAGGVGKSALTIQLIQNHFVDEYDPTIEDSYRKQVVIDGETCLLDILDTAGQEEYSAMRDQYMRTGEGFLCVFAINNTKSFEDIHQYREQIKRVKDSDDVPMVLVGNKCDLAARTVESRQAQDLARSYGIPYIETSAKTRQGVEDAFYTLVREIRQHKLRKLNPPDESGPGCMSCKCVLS

[4] = test system: Ras-related protein Rab-7a (dog), GTP binding; assay: blockers of fluorescent GTP binding to Rab7 – biochemical, wildtype, multiplex bead flow cytometry, dose response (AID 1336)
[5] = biological target: Ras-related C3 botulinum toxin substrate 1 (Homo sapiens) (UniProt P63000); assay: inhibition of wildtype Rac1 nucleotide loading – biochemical, multiplex bead flow cytometry, dose response (AID 1340;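 active means dose curve with midpoint inside tested range, moderate steepness, plateau gap beyond fit error, low compound glow and bead-link interference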); conditions: GST-Rac1 beads, Bodipy-FL-GTP binding; at 100 µM (top of the series) unless noted
[6] = biological target: GTPase HRas (Homo sapiens) (UniProt P01112); assay: blockade of GTP loading onto mutant Ras – biochemical, activated mutant, multiplex bead flow cytometry, dose response (AID 1341;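 active means dose-response curve with midpoint inside the tested range, moderate steepness, significant amplitude and little compound fluorescence or bead-attachment interference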;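 further: GST-tagged constitutively activated Ras mutant immobilized on beads and multiplexed with other GTPases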)

Structure (SMILES) | outcome [1] | fluorescence, percent of control (lower = inhibition) [2] | GTP binding, percent of control [3] | outcome [4] | GTP binding signal, raw median fluorescence (lower = inhibition) (MCF (arbitrary fluorescence units)) [5] | outcome [6]
O=S(=O)(Cc1ccc(Cl)cc1)c1ccccc1-c1nnc(-c2ccc(Cl)cc2)o1 | inactive | 84% | 160% | inactive | 172 | inactive
O=C(O)c1ccc(CNCc2ccccc2Cl)s1 | inactive | 62% | 86.6% | inactive | 32.2 | inactive
Cc1cc(C)cc(Nc2cc(C(=O)O)c3ccccc3n2)c1 | inactive | 58.9% | 80.4% | inactive | 30.7 | inactive
NC(=O)c1cc2ccccc2o/c1=N/NC(=O)c1cccs1 | inactive | 33.4% | 69.6% | inactive | 167 | inactive
COc1cccc2c(SCC(=O)N/N=C/c3ccc(O)c(O)c3)cc(C)nc12 | inactive | 27.5% | 60.2% | inactive | 119 | inactive
Nc1c(S(=O)(=O)c2cccs2)c2nc3ccccc3nc2n1/N=C/c1cccc(O)c1 | inactive | 30.6% | 77.3% | inactive | 101 | inactive
CCc1ccccc1NC(=O)N1C2CCCC1CC(NC(C)=O)C2 (centres undefined) | inactive | 102% | 152% | inactive | 191 | inactive
CCCCOC(=O)c1cccnc1SCCc1ccccc1 | inactive | 48.2% | 125% | inactive | 69.8 | inactive
Cc1ccc(C)c(N2CCN(C(=O)CN(C)S(=O)(=O)c3ccc4c(c3)CCC(=O)N4)CC2)c1 | inactive | 41.8% | 65.9% | inactive | 156 | inactive
CCn1cc(C(=O)OCC(=O)c2cc(C)n(-c3cccc(C(F)(F)F)c3)c2C)c(=O)c2ccc(C)nc21 | inactive | 37.1% | 57.8% | inactive | 137 | inactive
Cc1ccc(C(=O)OCc2nnc(-c3ccc(Br)cc3)o2)cc1 | inactive | 31.8% | 78.1% | inactive | 241 | inactive
CC(C)(C)OC(=O)N[C@@H](Cc1ccccc1)c1nnc(S(=O)(=O)Cc2cccc(F)c2)o1 | inactive | 33% | 77% | inactive | 260 | inactive
COc1cc(-c2cc(=O)c3c(O)cc(O)cc3o2)ccc1O | inactive | 36% | 84.7% | inactive | 189 | inactive
CCN=C1S/C(=C\c2ccc(OC)c(OCC)c2)C(=O)N1CC | inactive | 50.8% | 60.4% | inactive | 213 | inactive
Cc1cc2[nH]c3c(c[n+](C)c4ccccc34)c2cc1C | inactive | 35.5% | 78.4% | inactive | 253 | inactive
CCOC(=O)Cn1c(=O)c2c(nc(N3CCCCC3)n2C)n(C)c1=O | inactive | 52.2% | 63.3% | inactive | 168 | inactive
CCOc1ccc(Cn2c3ccc(OC)cc3c3nc4ccccc4nc32)cc1 | inactive | 114% [at 33.3 µM] | 127% [at 33.3 µM] | inactive | 242 | inactive
COc1cc2[nH]c(=S)nc(Nc3ccc(NC(C)=O)cc3)c2cc1OC | inactive | 23.4% | 52.2% | inactive | 118 | inactive
COc1cc(-c2cc(-c3ccc(O)cc3)nc(N)c2C#N)ccc1O | inactive | 28% | 70.9% | inactive | 158 | inactive
COc1ccc(CNCc2ccc(C(=O)O)s2)cc1 | inactive | 64.9% | 89.4% | inactive | 33.5 | inactive
O=C1C2CC=CCC2C(=O)N1c1ncn[nH]1 (centres undefined) | inactive | 97.2% | 161% | inactive | 189 | inactive
Cc1ccc(CN2CC34C=CC(C)(O3)C(C(=O)O)C4C2=O)cc1 (centres undefined) | inactive | 60.3% | 87.8% | inactive | 33.4 | inactive
CCOC(=O)Cn1nnnc1CN(Cc1cccs1)Cc1cc2cc(C)cc(C)c2[nH]c1=O | inactive | 81.6% | 161% | inactive | 171 | inactive
O=C1/C(=C\c2ccc(-c3ccccc3Cl)o2)SC(=S)N1CC1CCCO1 (centres undefined) | inactive | 29.8% | 35.9% | inactive | 116 | inactive
COc1cc(/C=N/NC(=O)CCN2CCN(c3ccccc3)CC2)cc(OC)c1OC | inactive | 34.6% | 77.3% | inactive | 236 | inactive
CC(C)CCn1c(CN2CCN(Cc3ccccc3)CC2)nc2c1c(=O)n(C)c(=O)n2C | inactive | 89.2% | 165% | inactive | 178 | inactive
Cc1ccc(C2=NN(S(=O)(=O)c3ccccc3)C(c3ccccc3O)C2)cc1 (centres undefined) | inactive | 50.2% | 104% | inactive | 158 | inactive

Structure (SMILES) | outcome [1] | fluorescence, percent of control (lower = inhibition) [2] | GTP binding, percent of control [3] | outcome [4] | GTP binding signal, raw median fluorescence (lower = inhibition) (MCF (arbitrary fluorescence units)) [5] | outcome [6]
CS(=O)(=O)c1ccc(C(=O)OCc2nnc(-c3ccccc3)o2)cc1[N+](=O)[O-] | inactive | 22.4% | 81.7% | inactive | 259 | inactive
S=C(NCCc1ccccc1)N1CCn2cccc2C1c1cccnc1 (centres undefined) | inactive | 28% | 63.3% | inactive | 227 | inactive
Cc1nc2nc(SCC(=O)O)nn2c(C)c1Cc1ccccc1Cl | inactive | 29.1% | 84% | inactive | 228 | inactive
O=C(O)c1ccc(CNCc2cccc(Cl)c2)s1 | inactive | 61.3% | 85.1% | inactive | 32.6 | inactive
COc1ccccc1OCCn1cc(C(=O)O)c2cccc(C)c21 | inactive | 50.6% | 200% | inactive | 55.9 | inactive
O=C(/C=C/c1ccc(N2CCC(c3ccccc3)=N2)cc1)c1ccccc1 | inactive | 344% | 394% | inactive | 651 | inactive
O=C(O)Cn1cc(C(=O)C2CCCCC2)c2ccccc21 | inactive | 59.5% | 88.6% | inactive | 32 | inactive
COc1ccc(/C=C2\SC(=S)NC2=O)cc1OS(=O)(=O)c1ccc(NC(C)=O)cc1 | inactive | 30.9% | 80.1% | inactive | 261 | inactive
C=C(C)COc1ccc(-c2n[nH]c(C)c2-c2ccc(Br)cc2)c(O)c1 | inactive | 32.9% | 78.5% | inactive | 265 | inactive
Cc1cc2nc3c(=O)[nH]c(=O)[nH]c3nc2c([N+](=O)[O-])c1N | inactive | 35% | 75.6% | inactive | 192 | inactive
CCN(CC)c1ccc2c(c1)oc(=O)c1c(Cl)cc(=O)oc12 | inactive | 29% | 72.6% | inactive | 226 | inactive
Cc1ccc(/C=C(\CCC(=O)O)c2nc3ccccc3s2)cc1[N+](=O)[O-] | inactive | 24.9% | 70.3% | inactive | 216 | inactive
CC(C)CCNC(=O)CN(CCCN1CCOCC1)C(=O)Cn1nnc(-c2ccc(F)cc2)n1 | inactive | 98.9% | 180% | inactive | 184 | inactive
CCNC(=O)c1cc2c(=O)n3cccc(C)c3nc2n(CCc2ccccc2)c1=N | inactive | 74% | 113% | inactive | 126 | inactive
OCCC1CN(Cc2cccc(O)c2)CCN1CCc1ccccc1 (centres undefined) | inactive | 40.6% | 90.6% | inactive | 342 | inactive
COc1cccc(-n2c(SCC(=O)NCCC3=CCCCC3)nc3n[nH]c(C)c3c2=N)c1 | inactive | 70.4% | 132% | inactive | 140 | inactive
Cc1cccc(CN2C(=O)N/C(=C/c3ccc(C)s3)C2=O)c1 | inactive | 72% | 82.5% | inactive | 201 | inactive
O=C(O)CC/C(=C\c1ccccc1[N+](=O)[O-])c1nc2ccccc2s1 | inactive | 30.2% | 81.6% | inactive | 248 | inactive
COc1cc(/C=N\NC(=O)c2ccc(Cn3nc([N+](=O)[O-])c(Cl)c3C)o2)ccc1O | inactive | 29.9% | 82% | inactive | 107 | inactive
CCOc1c2ccc(C(=O)N[C@H](C)C3CCCCC3)cc2nn1CCOC | inactive | 94.9% | 152% | inactive | 197 | inactive
O=C1CC(c2ccc(F)cc2)Sc2ccccc2N1 (centres undefined) | inactive | 101% | 170% | inactive | 207 | inactive
CCCCCCCCCCCC(=O)c1c(O)cccc1O | inactive | 28.4% | 79.8% | inactive | 241 | inactive
COc1cc(/C=C/c2ccc3cccc([N+](=O)[O-])c3n2)ccc1OCC(=O)O | inactive | 32.7% | 76.2% | inactive | 160 | inactive
CC(=O)OC(C(=O)NC1CCCCC1)c1ccc(Cl)c(Cl)c1 (centres undefined) | inactive | 39.6% | 88.7% | inactive | 310 | inactive
COc1ccc2nc(/C(C#N)=C\c3ccc(C(=O)O)cc3)[nH]c2c1 | inactive | 31.4% | 72.6% | inactive | 189 | inactive
CC(=O)Nc1ccc(NC(=O)CCn2nnc3ccccc32)cc1 | inactive | 35.7% | 81.1% | inactive | 251 | inactive
Cc1ccc(CS(=O)(=O)c2ccccc2-c2nnc(-c3ccc(Cl)cc3)o2)cc1 | inactive | 88.2% | 156% | inactive | 181 | inactive
